From PubChem
SARS PLP yeast: blocks SARS-CoV papain-like protease in a yeast assay; S. cerevisiae expressing SARS-CoV PLpro, growth rescue; Potency, µM (top dose mostly 32.9 µM), most hits filed as activators; 330,000 tested, 0.19% active; AID 485353; calls by dose curve; further: nearly all actives have a fitted effect of over 55% in size
AmpC detergent: AmpC beta-lactamase inhibition with detergent present; P00811; AmpC hydrolysis of nitrocefin, absorbance 480 nm, 0.01% Triton; Potency, µM (titrated, usually from 114 µM), actives largely listed as inhibitors; 370,000 tested, 0.041% active; further: nearly all actives have a fitted effect of over 25% in size
Target sequence (P00811 whole entry, looked up): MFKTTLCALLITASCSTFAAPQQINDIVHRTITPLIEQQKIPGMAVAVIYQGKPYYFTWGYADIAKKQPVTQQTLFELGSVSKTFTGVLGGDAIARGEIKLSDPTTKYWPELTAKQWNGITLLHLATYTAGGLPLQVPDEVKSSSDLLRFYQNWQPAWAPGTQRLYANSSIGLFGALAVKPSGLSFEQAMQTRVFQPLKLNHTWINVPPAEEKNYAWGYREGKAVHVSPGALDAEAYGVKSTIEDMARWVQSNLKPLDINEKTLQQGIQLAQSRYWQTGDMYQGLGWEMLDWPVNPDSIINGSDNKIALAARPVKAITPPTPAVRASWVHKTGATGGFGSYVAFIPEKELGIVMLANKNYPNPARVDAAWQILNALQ
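20 mM phosphate pH 7.0 + 0.01% (detergent screen) or 0.0001% Triton X-100; 5.3 nM AmpC reagent; cpd preinc 15 min RT; nitrocefin (800 uM stock) to start; A480 q20 s × 4 min; Activity was normalised to no-enzyme and no-compound control wells.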
Pf growth 96h: inhibits malaria parasite growth, 96 h | P. falciparum luciferase reporter growth, 96 h | Potency, µM (top dose mostly 28.7 µM), most hits filed as inhibitors | 320,000 tested, 6.9% active | AID 504834
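Cell-based qHTS: luciferase-tagged P. falciparum in erythrocytes (2% hematocrit, 0.05% parasitemia final) incubated with compounds for 96 hours, 37 C, 5% CO2; luciferase detection reagent then added and luminescence measured.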
Pf growth 48h: inhibits P. falciparum growth in the first generation, 48 h; Potency, µM (doses to about 28.7 µM), actives largely listed as inhibitors; AID 504832; P. falciparum luciferase growth in erythrocytes, 48 h; 310,000 tested, 5.9% active
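Parasite viability was followed by luminescence of a genomically integrated firefly luciferase. Cultures held 0.1% parasitemia at 2% hematocrit (final), incubated under 5% CO2 at 37 C.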
AmpC inh no detg: blocks E. coli AmpC beta-lactamase in detergent-free assay | AmpC nitrocefin hydrolysis, absorbance 480 nm, 0.0001% Triton | Potency, µM (titrated, usually from 57.1 µM), hits mostly inhibitors | 330,000 tested, 0.52% active; further: nearly all actives have a fitted effect of over 20% in size
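20 mM phosphate pH 7.0 + 0.01% (detergent screen) or 0.0001% Triton X-100; 5.3 nM AmpC reagent; cpd preinc 15 min RT; nitrocefin (800 uM stock) to start; A480 q20 s × 4 min; Activity was normalised to no-enzyme and no-compound control wells.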
Sm TGR block: blocks Schistosoma mansoni thioredoxin glutathione reductase | Potency, µM (series often up to 114 µM), most hits filed as inhibitors | 360,000 tested, 3% active | purified TGR, DTNB reduction, TNB absorbance 405 nm | Q962Y6; further: nearly all actives have a fitted effect of over 60% in size
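First, TGR (20 nM dispensed) and NADPH were mixed with compound. Second, a 15 min room-temperature incubation followed. Third, further NADPH and then DTNB were added to start the reaction. Finally, TNB absorbance was monitored kinetically.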
Large screens that a line does not name were inactive. An excerpt weighted towards active compounds, which were near 12% of everything screened. Unless noted, the call rests on the fitted dose curve; in most records, active means well fitted curve in the direction sought with a large enough effect; inconclusive means small, poorly fitted or top-dose-only effect, or another doubt; inactive means no such curve, though single readings can be large; an effect the other way counts as inactive or inconclusive.

Cc1ccc(NCC(=O)N/N=C\c2ccc([N+](=O)[O-])o2)cc1	Pf growth 96h 5.2µM, Pf growth 48h inconclusive, Sm TGR block inconclusive
CCCSc1ncc(Cl)c(C(=O)Nc2c(C(=O)c3ccc(F)cc3)oc3ccccc23)n1	none (no result: SARS PLP yeast, Pf growth 96h, Pf growth 48h, AmpC inh no detg)
Cc1ccc(NC(=O)CS(=O)CC(=O)N(CC(=O)NC(C)(C)C)c2cccc(C)c2C)cc1 (stereo not given)	none
CN(CC1CCOCC1)C(=O)CC1C(=O)NCCN1CC(c1ccccc1)c1ccccc1 (stereo not given)	Pf growth 48h inconclusive, Sm TGR block inconclusive
CCN(CC)C(=O)COc1ccc2c(c1)C(=O)CC(C)(C)O2	Pf growth 96h 9.3µM
CN(C(=O)c1ccc(NC(=O)Cc2ccc(NC(=O)C3CCCN(C(=O)C4CCCC4)C3)cc2)cc1)C1CC1 (stereo not given)	Pf growth 96h 11.7µM, Pf growth 48h inconclusive
COC(=O)N1CCCc2cc(S(=O)(=O)NCc3ccccc3)ccc21	none (no result: SARS PLP yeast, Pf growth 96h, Pf growth 48h, AmpC inh no detg)
COc1ccccc1N1CCN(CC(=O)c2ccc3ccn(C(C)=O)c3c2)CC1	Sm TGR block 25µM (no result: Pf growth 48h)
O=C(CSc1nnc(-c2ccncc2)n1Cc1ccco1)N1c2ccccc2Sc2ccc(Cl)cc21	Sm TGR block 44.7µM
COc1ccc(S(=O)(=O)N(C)CC(=O)NCc2ccco2)cc1OC	Sm TGR block inconclusive
CC1CCc2nn(CC(=O)N3CCCCCC3)cc2C1 (stereo not given)	AmpC inh no detg 0.56µM
Nc1nccc(-c2ccc(-n3cccc3)cc2)n1	none
Cc1ccc(S(=O)(=O)N(C)Cc2cc3ccccc3[nH]c2=O)cc1	Pf growth 96h 9.3µM, Pf growth 48h inconclusive
CC(=O)N1c2ccc(S(=O)(=O)N(C)CC(=O)Nc3ccccc3C)cc2CC1C (stereo not given)	Pf growth 96h inconclusive, Pf growth 48h inconclusive
COC(=O)N/N=C/c1ccc(OC(=O)/C=C/c2ccco2)cc1	Sm TGR block inconclusive
O=C(O)C(O)c1ccccc1 (stereo not given)	AmpC detergent inconclusive
C=CCc1ccccc1OCC(O)CNC (stereo not given)	AmpC detergent inconclusive, Pf growth 96h 1.2µM, Sm TGR block 25µM (no result: Pf growth 48h)
CCOc1cc(C)c(C(C)C)cc1S(=O)(=O)N1CC(C)OC(C)C1 (stereo not given)	Pf growth 48h 13.1µM (no result: Pf growth 96h)
COc1ccc(Cl)cc1NC(=O)CN(C)C(=O)c1cn(-c2ccccc2)nc1-c1cccnc1	Pf growth 96h 10µM, Pf growth 48h inconclusive
NS(=O)(=O)c1cc(C(=O)OCC(=O)Nc2ccc3[nH]c(=O)[nH]c3c2)ccc1Cl	none
COc1ccc(-n2ccnc(NCc3ccc(Cl)cc3)c2=O)cc1	none (no result: SARS PLP yeast, Pf growth 96h, Pf growth 48h, AmpC inh no detg)
Cc1ccc(S(=O)(=O)N2CCN(C(=O)COC(=O)Cc3ccc(F)cc3)CC2)c(C)c1	AmpC detergent inconclusive
Cc1ccc(C)c(Oc2coc3cc(OCC(=O)Nc4ccccc4C(C)C)ccc3c2=O)c1	AmpC detergent inconclusive, Pf growth 96h 7.4µM, Pf growth 48h 13µM
Cc1ccc(C)c(N2CCN(c3ccc(N4C(=O)COCC4=O)cc3[N+](=O)[O-])CC2)c1	none
CCOC(=O)C1=C(C)c2ccccc2N(C(=O)OC)C1(C)C(=O)OCC (stereo not given)	none (no result: AmpC detergent, Pf growth 96h, Pf growth 48h, Sm TGR block)
Cc1[nH]cnc1C(=O)N/N=C/c1ccc([N+](=O)[O-])s1	AmpC detergent inconclusive, Pf growth 96h 1.85µM, Pf growth 48h inconclusive
COc1ccccc1NC(=O)c1c([N+](=O)[O-])c(C(C)(C)C)nn1C	Pf growth 96h inconclusive, Pf growth 48h inconclusive
O=C(Nc1cccc(Br)c1)c1ccn[nH]1	Pf growth 96h 0.66µM
COc1ccc(CCNc2ncnc3sc(C)cc23)cc1OC	AmpC detergent inconclusive, Pf growth 48h 5.2µM
CCN(CC)c1ccc(NC2CC(=O)N(CCc3ccc(OC)cc3)C2=O)cc1 (stereo not given)	Pf growth 96h 1.9µM, Pf growth 48h 4.7µM, Sm TGR block 10µM
CS(=O)(=O)c1nc(-c2ccc(F)cc2)cc(C(F)(F)F)n1	none (no result: Sm TGR block)
C=C(C)Cn1c(=O)c2c(nc3n2CCN3c2ccc(CC)cc2)n(C)c1=O	none (no result: SARS PLP yeast, Pf growth 96h, Pf growth 48h, AmpC inh no detg)
